In publication PMC5540273 (PLoS ONE, 2017):

Each compound was assayed on PRKX.
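Also: kd values determined as follow-up on hits from a single-replicate KINOMEscan panel screen.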

Row | Compound | Kd
1 | Cc1ccc(NC(=O)Nc2cccc(Cl)c2)cc1-c1ccc(C(=O)Nc2ccncc2)cc1 [GSK1398468] | 7400 nM
2 | CCn1c(-c2ccccn2)nc2cnccc21 [SB-736398] | > 10000 nM
3 | CC1=C(C(=O)Nc2cc3cn[nH]c3cc2F)C(c2ccc(C(F)(F)F)cc2)CC(=O)N1 (stereo not shown) [GSK429286] | 350 nM

Each compound was assayed on RAF1.

Row | Compound | Kd
4 | Cc1cccc(-c2nc(-c3ccc(S(C)(=O)=O)cc3)sc2-c2ccnc(NCCc3ccccc3)c2)c1 | 150 nM
5 | Cc1ccc(NC(=O)Nc2cccc(Cl)c2)cc1-c1ccc(C(=O)Nc2ccncc2)cc1 [GSK1398468] | 180 nM
6 | CN(C)CCN(C)C(=O)c1cc(-c2ccncc2)c(-c2ccc(Cl)c(O)c2)o1.Cl.Cl [SB-710397] | 650 nM
7 | CC(=O)Nc1nc2cnc(Nc3cc(NC(=O)c4cccc(CCC#N)c4)ccc3C)nc2s1 | > 10000 nM
8 | Cc1ccc(NC(=O)Nc2cc(C(C)(C)C)nn2-c2ccccc2)cc1 [GSK1014915] | 270 nM
9 | COC(=O)c1c(-c2ccccc2)c2cc(C(=O)O)ccc2c(=O)n1Cc1ccccc1 | 170 nM
10 | COC(=O)c1c(-c2ccccc2)c2cc(OC)ccc2c(=O)n1Cc1ccccc1 | 390 nM
11 | Cc1cccc(-c2nc(C)cc(Nc3ccncc3)n2)n1 [GSK257997] | > 10000 nM
12 | Cl.O=C(Nc1cccc(-c2nn3ncccc3c2-c2ccnc(Nc3cccnc3)n2)c1)c1c(F)cccc1F [GSK312879] | 430 nM

The compounds below were run on RIOK2.

Row | Compound | Kd
13 | O=S(=O)(c1ccc(-c2ccnc3[nH]ccc23)cc1)N1CCCC1 [GSK846226] | 960 nM
14 | Clc1cc(Cl)cc(Nc2ccnc(Nc3cc(Cl)cc(Cl)c3)n2)c1 [GSK175726] | 150 nM
15 | Cc1cc(-c2ccc3c(c2)CC[C@@H](N[C@@H](C)c2ccccc2)C3)cnc1N.Cl [GW412617] | 650 nM

What follows are compounds tested on RIOK3.

Row | Compound | Kd
16 | Cc1ccc(C(=O)Nc2ccc(Nc3ccnc4cc(-c5ccccn5)ccc34)cc2O)cc1.Cl [GW440146] | > 10000 nM
17 | COc1cccc(-c2cc(-c3c[nH]nc3-c3ccccn3)ccn2)c1 [GW680338] | 9600 nM
18 | O=S(=O)(c1ccc(-c2ccnc3[nH]ccc23)cc1)N1CCCC1 [GSK846226] | 540 nM
19 | COc1cc2ncn(-c3cc(OCC4CCCO4)c(C(N)=O)s3)c2cc1OC (stereo not shown) [GSK204607] | 670 nM

What follows are compounds tested on ROCK1.

Row | Compound | Kd
20 | O=S(=O)(c1ccc(-c2ccnc3[nH]ccc23)cc1)N1CCCC1 [GSK846226] | 330 nM
21 | CSc1nn2c(=O)cc(N3CCOCC3)nc2n1Cc1cccc(C(F)(F)F)c1C [GSK2363608] | 46 nM
22 | CC1=C(C(=O)Nc2cc3cn[nH]c3cc2F)C(c2ccc(C(F)(F)F)cc2)CC(=O)N1 (stereo not shown) [GSK429286] | 2.7 nM
